From PubChem
3CLpro inhibitor – SARS-CoV 3CLpro protease inhibition. P0C6X7. recombinant SARS-CoV 3CLpro, quenched FRET peptide cleavage. inhibition, % at 6 µM. 0.14% of 290,000 active; in the data active = inhibition above about 12%
Mtb hypoxia rep – inhibitors of hypoxia-regulated fluorescent reporter in Mycobacterium tuberculosis; 0.1% of 300,000 active; M. tuberculosis hypoxia-regulated fluorescent reporter, fluorescence; fluorescence inhibition, % (concentration not given with the values); in the data active = fluorescence inhibition mostly above about 23%, no sharp cut-off; inactive = mostly below about 17%
DUSP3 inh – inhibitors of human VHR1 phosphatase (DUSP3) | P51452 | 0.52% of 290,000 active | recombinant VHR phosphatase, pNPP absorbance | inhibition, % at 13.3 µM; in the data active = inhibition above about 50%
Target sequence (P51452 whole entry, looked up): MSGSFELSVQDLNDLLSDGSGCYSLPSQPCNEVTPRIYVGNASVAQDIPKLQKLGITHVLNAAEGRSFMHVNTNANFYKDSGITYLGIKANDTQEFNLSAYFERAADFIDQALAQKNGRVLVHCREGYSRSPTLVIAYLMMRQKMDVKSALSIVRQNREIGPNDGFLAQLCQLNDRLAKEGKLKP
BioA inh – BioA (M. tuberculosis) enzyme inhibition; inhibition, % at 9.99 µM; 0.096% of 360,000 active; AID 602481; purified M. tuberculosis BioA enzyme, plate reader; in the data active = inhibition above about 40%
FadD28 binding – M. tuberculosis FadD28 bisubstrate binding inhibition; FadD28 bisubstrate probe binding, fluorescence polarization; inhibition, % at 12.5 µM; 0.22% of 360,000 active; in the data active = inhibition above about 8.5%, passing the limit was not always enough
* hit, by the source's call; i = inactive; / = no result shown. An excerpt weighted towards active compounds, which were near 0.7% of everything screened.

SMILES	3CLpro inhibitor	Mtb hypoxia rep	DUSP3 inh	BioA inh	FadD28 binding
COc1ccc(CN(C)C(=O)COC(=O)c2cc([N+](=O)[O-])ccc2N2CCCC2)c(OC)c1OC	/	21.8*	/	2.3	-1.8
COc1cccc(OCc2cc(C(=O)N(C)Cc3nc4ccccc4[nH]3)no2)c1	-3.5	5.6	51.3*	5.7	-0.4
COCCCNc1c2c3c(cccc3[nH]c1=O)C(=O)c1ccccc1-2	-7.0	-39.6	12.8	i	57.8*
O=C1CCN(Cc2ccc(O)cc2)CCN1C(CO)c1ccccc1 (centres undefined)	/	-0.6	/	/	/
Cc1cc(C)c(-c2csc(NC(=O)/C=C/c3cccs3)n2)c(C)c1	-1.2	-5.2	52.9*	-1.8	-0.7
CN(C)c1ccc(C(=O)c2ccc(O)cc2O)cc1	-0.7	/	13.4	-1.7	-1.7
CC(=O)N1c2ccc(S(=O)(=O)N3CCCC3)cc2CC1C(=O)NCc1ccccc1F (centres undefined)	-5.2	-2.9	56.3*	-0.9	-4.5
Cc1cc(C(=O)NN=C2CC(C)CC(C)(C)C2)c(C)o1 (centres undefined)	/	9.1	/	/	/
Cc1ccc(S(=O)(=O)N2CCOCC2)cc1C(=O)OCC(=O)NC1CC1	/	32.7*	/	-0.6	-1.7
O=C(c1ccc(OC2CCN(CCc3ccccc3)CC2)cc1)N1CCCCC1CCCO (centres undefined)	-2.3	7.3	50.2*	0.3	-1.5
C=C(C)C1CC=C(C)C(=NNC(=O)CCc2ccccc2)C1 (centres undefined)	/	10.5	/	/	/
C=C(C)C1CC=C(C)/C(=N/NC(=O)CCC(=O)Nc2ccccc2Cl)C1 (centres undefined)	-1.5	/	55.2*	3.5	-0.8
Cc1ccc(C(=O)C=CNc2ccc(C)c(C)c2)cc1	/	-0.2	/	/	/
O=C(COC(=O)C1COc2ccccc2O1)Nc1cccc(F)c1 (centres undefined)	/	27.6*	/	2.0	-2.7
Cc1cc(/C=C2\SC(=S)NC2=O)c(C)[nH]1	-3.3	/	21.2	3.6	32.7*
COc1ccccc1NC(=O)Cn1cnc2c(oc3nc4c(cc32)CCCC4)c1=O	-2.2	-9.5	-2.2	0.2	25.1*
COc1cc(/C=C2\SC(=S)N(NC(=O)c3cccc(O)c3)C2=O)ccc1O	1.3	3.6	23.6	0.1	12.8*
COC(=O)C1=C(c2ccc(F)cc2OCc2ccccc2)CC2CCC1N2C(=O)NCc1ccc(C(C)(C)C)cc1 (centres undefined)	/	8.3	/	/	/
O=[N+]([O-])c1cc(Cl)cc(/C=N/NC(=S)Nc2ccc(S(=O)(=O)N3CCOCC3)cc2)c1O	7.2	/	20.1	5.4	18.3*
COc1cc(/C=N/NC(=O)c2cc3ccccc3[nH]2)ccc1O	-8.5	/	57.3*	0.3	-2.1
CCCCn1c(NCc2cc(C)ccc2O)nc2ccccc21	/	/	/	0.0	-1.2
COc1ccc(S(=O)(=O)/N=C2/NC(=O)/C(=C/c3ccco3)S2)cc1	1.0	3.1	-1.2	/	20.1*
CCN1CCN(CCCNC(=O)c2ccc(NC(=O)C3=CSCCO3)cc2)CC1	0.8	-14.6	52.5*	6.5	-3.5
COc1ccc(NC2CCCN(C(=O)CCc3ccncc3)C2)cc1OC (centres undefined)	-7.8	-0.2	54.2*	-4.8	-2.2
CCN1CC2C3C(=O)N(Cc4ccccc4)C(=O)C3[C@](C)(C1=O)N2C(=O)c1ccccc1 (some centres undefined)	/	6.9	/	/	/
SMILES	3CLpro inhibitor	Mtb hypoxia rep	DUSP3 inh	BioA inh	FadD28 binding
C[C@]12C(=O)N(c3ccc(Br)cc3)C(=O)N1C1c3ccccc3OCC1C2c1ccccc1 (some centres undefined)	/	-1.4	/	/	/
Nc1ccc2nc(-c3ccc(Cl)cc3)[nH]c2c1	/	4.9	16.6	-1.2	-1.7
COc1cc(/C=C2\SC(=S)N(NC(=O)c3ccc(O)c(OC)c3)C2=O)ccc1O	1.5	/	10.4	9.8	16.3*
Cc1sc(-n2c(C)cc(/C=C3\SC(=S)NC3=O)c2C)c(C#N)c1C	5.9	-3.3	3.3	-0.7	16.9*
CCc1ccc(NC(=S)NC(=O)c2c(-c3ccccc3Cl)noc2C)cc1	2.0	6.6	4.8	/	-0.2
CCn1c(C(=O)O)c(CC(=O)Nc2ccc(Br)cc2C)c2ccccc21	4.7	-4.2	57.3*	/	1.4
COc1cccc(CNC(=O)c2ccc(CS(=O)(=O)Cc3ccc(C)cc3)o2)c1	-3.3	4.4	12.4	-0.7	-3.6
CCSCc1nnc(SCC(=O)Nc2ccc(OC)cc2)n1C	-0.1	4.4	57.4*	/	-5.4
O=C(CS(=O)c1ccc(C(F)(F)F)cc1[N+](=O)[O-])Oc1ccc(Cl)cc1 (centres undefined)	4.3	6.2	51.2*	-1.4	0.0
CC(=O)NNC(=O)c1[nH]c2ccc(Br)cc2c1-c1ccccc1	2.8	-2.0	-2.4	/	-4.7
O=C(NCc1cccc(Cl)c1)c1ccc2nc[nH]c2c1	1.8	-8.0	55.6*	6.8	-1.2
COc1ccc(CNC(=O)COc2ccc(F)cc2)cc1	-0.5	16.7	13.0	-0.7	-3.8
COc1ccc(S(=O)(=O)N(C)CC2Oc3c(NC(=O)NC4CCCCC4)cccc3C(=O)N(C(C)CO)CC2C)cc1 (centres undefined)	/	6.4	/	/	/
CN(C)C1=NCC(Cc2ccccc2)N1CCCCc1ccccc1 (centres undefined)	/	-2.3	/	/	/
CSc1ccc(C=NNC(=O)CN2CCN(Cc3ccc(C)cc3)CC2)cc1	/	-7.9	/	/	/
COC(=O)c1[nH]c(C)c(C(O)=C2C(=O)C(=O)N(CCN(C)C)C2c2cc(OC)ccc2OC)c1C (centres undefined)	/	5.4	/	/	/
O=C(N=C1SC2CS(=O)(=O)CC2N1c1ccccc1)c1cccc([N+](=O)[O-])c1 (centres undefined)	/	0.9	/	-1.7	-0.3
CC(=O)c1cccc(OCc2cc(C(=O)N(C)C(C)c3ccccn3)no2)c1 (centres undefined)	0.4	5.6	17.5	0.7	-0.5
CC(/C=C/c1ccc2c(c1)OCO2)=NNC(=O)C1COc2ccccc2O1 (centres undefined)	/	1.9	/	/	/
CCOc1ccc(C(O)=C2C(=O)C(=O)N(c3nc(C)c(C)s3)C2c2ccco2)cc1 (centres undefined)	/	11.9	/	/	/
CCn1c(SCC(=O)NC(=O)NCc2ccco2)nc2sc(C)c(C)c2c1=O	-3.7	38.1*	-10.5	0.1	-3.5
CC(CC(=O)Nc1ccc(N(C)C)cc1)=NNC(=O)c1ccc(C(C)(C)C)cc1	/	-5.9	/	/	/
COc1cccc(CNC(=O)c2ccc(CS(=O)(=O)Cc3ccccc3C)o2)c1	-7.1	-6.4	57.7*	2.2	-1.6
CC1SC(c2ccc(Cl)cc2Cl)NC1=O (centres undefined)	-0.5	/	57.3*	0.3	1.1
COC(=O)C1=C(c2ccc(F)cc2OCc2ccccc2)CC2CCC1N2C(=O)NCC1CC1 (centres undefined)	/	2.0	/	/	/
COC(C)(C)[C@]12CC(O)(c3ccccc3)ON1C1CCCCC1N2O (some centres undefined)	/	7.7	/	/	/
Cc1ccc(-n2c3c(cc(C(=O)NCCCN4CCOCC4)c2=O)C(=O)CC(C)(C)C3)cc1	/	/	-1.5	1.0	0.6
